# In PubChem BioAssay AID1458 (National Center for Advancing Translational Sciences (NCATS), 2008):
# The campaign covered roughly 210,000 compounds. About 5,900 (2.8%) were called active. Not shown: some 5% with an inconclusive outcome. The full list was thinned out, with actives kept by preference. Unmarked numbers belong to inactive results. Calls come from the whole dose curve; as a rule, active = well fitted activation curve with a large enough effect; inconclusive = small, poorly fitted or top-dose-only effect; inactive = no such curve, though single readings can be large or run the other way.
# Assay: qHTS Assay for Enhancers of SMN2 Splice Variant Expression; note: nearly all actives have a fitted effect of over 55% in size; for activity change, positive = activation: % of control where 0% means no effect
# Conditions: HEK293 SMN2-luciferase splicing reporter, luminescence, 30-36 h; series mostly up to 46.1 µM; activity change, positive = activation: at the top concentration
# Text: NIH Chemical Genomics Center [NCGC] NIH Molecular Libraries Probe Production centers Network [MLPCN] MLPCN Grant: R03 MH084179-01 Assay Submitter (PI): Elliot Androphy NCGC Assay Overview: Spinal muscular atrophy (SMA) is caused by insufficient levels of the survival motor neuron protein SMN. The SMN locus on chromosome 5q13 contains two inverted copies of SMN called SMN1 and SMN2 which are 99% identical at the amino acid level. SMN1 is a fully functional protein and SMN2 skips exon 7 90% of the time. Skipping of exon 7 produces non-functional protein product. 10% of the SMN2 protein includes exon 7 and is fully functional. In the SMA disease state, mutations in the SMN1 locus are the cause of the disease state. Because only 10% of SMN2 is of the fully functional form, it is not sufficient to overcome the deficiency produced by the loss of the SMN1 product. A therapy that either increase the amount of SMN2 product made or to increase the inclusion of exon 7 has been proposed for the treatment of SMA. We have designed an assay to identify small molecules that can increase the amount of functional SMN2 product by appending a luciferase reporter gene after the native SMN2 gene, such that inclusion of exon 7 in the expressed product places the luciferase sequence in frame, thus generating functional luciferase enzyme.
# NCGC Assay Protocol Summary: This screen utilizes a luciferase reporter gene assay, combining the promoter and splicing based cassettes in tandem with the major portion of the native SMN2 cDNA, and then transfected into HEK293 cells. Compounds that increase luciferase signal presumably enhance expression of the functional SMN2 splice variant. Passaging media contained DMEM w/ glutamax (+phenol red) 10% FCS, 1x pen/strep, 200 ug/ml hygro, 1x sodium pyruvate. Assay media contained DMEM w/ glutamax (-phenol red) 10% FCS, 1x pen strep, 1x pyruvate Sequence, Parameter, Value, Description (1) Cells, […], 2000 cells/well, 1536 TC treated White solid bottom plate (2) Time, 10-12 hours, 37C 5% CO2 (3) Compound, 23 nl, MLSMR Library (4) Control Compound, 23 nL, Sodium butyrate st 4.5mM (final) conc (5) Time, 30-36 hours, 37C 5% CO2 (6) Reagent, 3 ul, One Glo (TM) from Promega (7) Time, 5-15 minutes, Room temp (8) Detector, Viewlux: luminescent read, 60 second integration, high speed 2x binning Keywords: Spinal muscular atrophy, SMA, SMN2, high throughput screening, MLSMR, MLPCN, NIH Roadmap, qHTS and NCGC
# Potency is the fitted concentration of half-maximal effect.
Structure (SMILES),"activity change, positive = activation [%]",Potency
Cc1cccc(C(=O)O)c1,-1.62,
CCOc1ccc(S(=O)(=O)Nc2ccc3oc4c(c3c2)CC(C)CC4)cc1 (centres undefined),-8.65,
Cc1nc2ccccc2cc1C(=O)N/N=C/c1ccc([N+](=O)[O-])cc1,-19.1,
COc1ccccc1CNC(=O)CCCn1c(=O)c2ccccc2n(CC(=O)Nc2ccc(C)cc2Cl)c1=O,10,
Cc1ccc(C)c(N2CCN(Cc3nnc(-c4ccccc4)o3)CC2)c1,-9.43,
NC1=NC(c2cc(F)cc(F)c2)n2c(nc3ccccc32)N1 (centres undefined),2.06,
Cc1ccc(NC(=O)CN2C(=O)CC(C)Sc3ccccc32)c(C)c1 (centres undefined),-2.75,
Cc1cc(NC(=O)Nc2ccccc2[N+](=O)[O-])no1,17.6,
Cc1occc1C(=O)Nc1cccc(Cn2cccn2)c1,-12.3,
CCOC(=O)c1c(C)[nH]c(C2=NNC(=NC(C)COC)SC2)c1C (centres undefined),,3.16 µM (active)
Cc1ccc(-n2nc(CO)c(C(=O)NCCc3ccccc3)n2)cc1,-5.5,
CCOc1ccc(C(=O)c2cn(Cc3ccc(F)cc3)c3ccc(F)cc3c2=O)cc1,-2.97,
COc1ccc(NC(=O)c2ccco2)cc1NC(=O)c1ccc(C#N)cc1F,-1.6,
Cc1c(O)cc(O)c2c(=O)c(-c3ccc(O)cc3)coc12,-11.6,
CC(=O)Nc1cccc(C(=O)Nc2nc(C)cs2)c1,2.64,
CC(C)Cc1cc(C(=O)NCCc2ccccc2)no1,,12.6 µM (active)
CCCOC(=O)c1cc2ccccc2oc1=O,-9.46,
COc1cccc(CNC(=O)c2cc(=O)[nH]c3ccc(S(=O)(=O)N4CCCCC4)cc23)c1,2.53,
N#Cc1c(NC(=O)C2CC(Cl)=CCC2C(=O)O)sc2c1CCCCC2 (centres undefined),-0.264,
Cc1c(NC(=O)c2cc(=O)c3ccccc3o2)c(=O)n(-c2ccccc2)n1C,-4.74,
Cc1ccc(C)c(Cn2c(=O)n(CCC(=O)NCc3ccc4c(c3)OCO4)c(=O)c3sccc32)c1,-7.25,
CC(OC(=O)c1ccc2ccccc2n1)C(=O)c1ccccc1 (centres undefined),-3.13,
Cc1ccc(-c2noc(CSc3nnc(-c4cccs4)n3C)n2)cc1,-21.9,
Cn1c(=O)c2c(nc(SCC(=O)Nc3ccc(F)cc3)n2Cc2ccccc2)n(C)c1=O,-3.7,
CCCCOc1ccc(-c2nnc(-c3ccco3)o2)cc1,,14.1 µM (active)
CCc1ccc(CN(Cc2ccco2)C(=O)c2ccccc2Cl)cc1,-13.4,

Structure (SMILES),"activity change, positive = activation [%]",Potency
CC(=O)Nc1ccc(NC(=O)C(C)OC(=O)c2ccccc2C(=O)c2ccc(Cl)c([N+](=O)[O-])c2)cc1 (centres undefined),,25.1 µM (active)
COc1cc(OC)c(C(=O)Nc2ccc(N(C)C)cc2)cc1OC,-2.79,
CC(=O)Nc1ccc(NC(=O)CSc2nnc3c4cc(Br)ccc4n(C)c3n2)cc1,3.66,
C#CC(C)(CC)NC(=O)Cn1nnc(-c2ccc(OCc3c(F)cccc3Cl)cc2)n1 (centres undefined),-28,
Cc1ccc(Cl)cc1N1CCN(C(=O)C2CCC(CNS(=O)(=O)c3cccs3)CC2)CC1 (centres undefined),-13.3,
COc1cccc(-c2nc3cc(C)ccc3o2)c1,,11.2 µM (active)
COC(=O)c1ccccc1NC(=O)c1ccc(COc2ccccc2Cl)o1,-4.75,
Cc1ccc(CN(C(=O)COc2ccc(Cl)cc2C)C2CCS(=O)(=O)C2)o1 (centres undefined),11.9,
COc1ccc2c(c1)c(=O)c(C(=O)c1ccccc1)cn2CC(=O)Nc1ccc2c(c1)OCCO2,-7.16,
Cc1ccc(-n2nc(C)c(/C=N/NC(=O)c3cccs3)c2Cl)cc1,20.2,
CCN1CCN(Cc2c(O)ccc3oc(C)c(C(=O)Nc4ccc(C)cc4C)c23)CC1,7.3,
O=C(CSc1ccc(-c2cccs2)nn1)Nc1ccccc1F,-18.9,
Cc1c(N=Nc2ccc(N(C)C)cc2)c(=O)n(-c2ccccc2)n1C,,10 µM (active)
Cc1cc(-c2csc(N)n2)c(C)n1-c1ccccc1,,12.6 µM (active)
COc1ccc(Nc2ncc(C(=O)Nc3cc(C)ccc3OC)c3ccccc23)cc1,3.77,
COc1cccc(NC(=O)CC2C(=O)NCCN2C(=S)Nc2ccc(F)cc2)c1 (centres undefined),-6.38,
CCN1CCc2nc3sc(C(=O)Nc4ccccc4OC(F)(F)F)c(N)c3cc2C1,-23.4,
COCC(=O)N1CCC2(CCCN(c3ccccc3)C2)CC1,-3.22,
CCc1ccc(CNC(=O)c2cc3cc4ccc(OC)cc4nc3o2)cc1,-28.9,
O=P(O)(O)C(O)c1ccc2ccccc2c1 (centres undefined),-1.73,
Cc1n[nH]c(C)c1S(=O)(=O)N1CCCC(C(=O)Nc2ccc(Br)cc2)C1 (centres undefined),-57.6,
COc1ccccc1CNC(=O)CCn1c(=O)c2ccccc2n(CC(=O)Nc2cccc(Cl)c2)c1=O,1.83,
CCNS(=O)(=O)c1cc(-c2nnc(Nc3cccc(C(F)(F)F)c3)c3ccccc23)ccc1C,-4.9,
Nc1nc2c(ncn2[C@@H]2O[C@H](COP(=O)(O)OP(=O)(O)OP(=O)(O)O)[C@@H](O)C2O)c(=O)[nH]1 (some centres undefined),1.43,
CN(c1ccc(C(=O)NCc2ccccn2)cc1)S(C)(=O)=O,2.3,
O=C(Nc1nnc(Cc2ccccc2)s1)c1cnccn1,22.7,

Structure (SMILES),"activity change, positive = activation [%]",Potency
O=C(Nc1ccc2oc(-c3ccccc3F)nc2c1)c1ccco1,,11.2 µM (active)
Cc1ccc(CNC(=O)CCc2c(C)nc3nc(CNC(=O)OC(C)(C)C)nn3c2C)cc1,-8.75,
Cc1csc(NC(=S)Nc2cccc(Cl)c2)n1,,14.1 µM (active)
Cc1ccccc1NC(=O)NNC(=O)OC(C)(C)C,20.2,
O=C(/C=C\c1cn(-c2ccccc2)nc1-c1cccs1)N1CCOCC1,26.2,
Cc1ccc(-c2nc3cccc(C)n3c2Nc2ccc3c(c2)OCCO3)cc1,15.9,
O=C1NC(Nc2nc3ccccc3s2)(C(F)(F)F)C(=O)N1C1CCCCC1 (centres undefined),9.35,
CCS(=O)(=O)N1Cc2ccccc2CC1C(=O)Nc1nc2ccc(F)cc2s1 (centres undefined),,14.1 µM (active)
COc1ccccc1CC(=O)Nc1ccc(F)cc1F,8.91,
CCOc1ccc(OCC)c(NC(=O)CN(c2ccc(C)cc2)S(=O)(=O)c2c(C)n[nH]c2C)c1,-8.29,
COc1cc(/C=C2/C(=O)ON=C2C)ccc1OCc1cccc(F)c1,,12.6 µM (active)
CCc1ccc2oc(-c3ccc(C)c(NC(=O)/C=C/c4ccco4)c3)nc2c1,4.88,
COc1ccc(CNC(=O)c2cc3c(=O)[nH]c4ccc(C)cc4c3s2)c(OC)c1,2.14,
N#Cc1ccc(CSc2nnc3ccccn23)cc1,18.2,
O=C(Cn1cc(C(=O)c2cccs2)c2ccccc21)NCc1cccs1,25.6,
Cc1cc(C)cc(NC(=O)Cn2c(=O)c3ccccc3n3nncc23)c1,7.67,
CCC(C(=O)Nc1cccc(Cl)c1C)n1nc(-c2ccc(C)cc2)ccc1=O (centres undefined),-3.41,
CNc1nc(Nc2ccc(C)c(Cl)c2)nc(N)c1[N+](=O)[O-],,11.2 µM (active)
C/C(=N\NC(=O)c1nc(C)cc(C)n1)c1ccccc1,,11.2 µM (active)
O=[N+]([O-])c1cc(Br)c(O)c(/C=N/Nc2nc3ccccc3s2)c1,-60.1,
CCOC(=O)c1ccc(NC(=O)Cn2c(=O)n(-c3ccc(C)cc3)c(=O)c3c2cnn3C)cc1,-2.66,
CCC(=O)N1CCc2cc(S(=O)(=O)NC(Cc3ccccc3)C(=O)NCc3ccc(C)cc3)ccc21 (centres undefined),2.27,
CCOC(=O)c1c(NC(=O)/C(C#N)=C/c2ccccc2)sc2c1CCC2,4.92,
CCn1nnnc1SCC(=O)c1ccc(C)cc1C,,2.82 µM (active)
Cc1cc(N/C=C\C(=O)c2ccc(Cl)c(Cl)c2)no1,10.9,
c1cnn(-c2cc(N3CCOCC3)ncn2)c1,-14,

Structure (SMILES),"activity change, positive = activation [%]",Potency
COC(=O)C1=C(c2ccccc2)c2ccccc2S(=O)(=O)N1CC(=O)Nc1ccccc1C(F)(F)F,8.62,
CC(=O)c1sc(N/N=C\c2ccc(C)cc2)nc1C,,10 µM (active)
C/C=C/c1ccc(OCCOc2ccc(C=O)cc2OC)c(OC)c1,-11.4,
CCCCN1C(=O)c2[nH]nc(-c3ccccc3O)c2C1c1cccc(OCc2ccccc2)c1 (centres undefined),-11.7,
CCCC(=O)Nc1ccc2oc(-c3ccc(O)c(Br)c3)nc2c1,,11.2 µM (active)
Cc1nonc1NC(=O)CSc1nc2ccccc2cc1C#N,-0.417,
CCCCSc1nnc(-c2ccc(C)cc2)o1,,11.2 µM (active)
O=C(Cn1c(-c2cncs2)nc2ccccc21)NC1CCCC1,-7.74,
O=[N+]([O-])c1cc(C(F)(F)F)ccc1NN=C1CCCC1,5.28,
CCOC(=O)c1c(NC(=O)CCl)sc(C(=O)N(CC)CC)c1C,-9,
COc1ccccc1NC(=O)c1ccc(C)s1,,12.6 µM (active)
COc1ccc(-c2nn(-c3ccccc3)cc2/C=C\C(=O)Nc2ccc(C(=O)O)cc2)cc1,-2.02,
CC(=O)c1cccc(NC(=O)N2CCCC2C(=O)NCCc2ccccc2)c1 (centres undefined),12.8,
Cc1oc(-c2ccccc2F)nc1CN1CCC(C(=O)NCCc2ccc(Cl)cc2)CC1,8.98,
O=c1c(-c2ccccc2)coc2cc(O)ccc12,,22.4 µM (active)
Cc1nn(C(=O)c2ccoc2C)c(N)c1-c1ccccc1,,12.6 µM (active)
CCc1nn(CC(=O)N2CCN(c3cc(C)ccc3C)CC2)c(=O)c2cc3occc3n12,2.38,
CSc1ncccc1C(=O)Nc1nc2ccc(F)cc2s1,-21.2,
CCc1cc2c(cc3c(=O)n(CC(=O)N4CCN(c5cc(Cl)ccc5C)CC4)nc(CC)n32)s1,-1.27,
CCCCCC(=O)Nc1ccc2oc(-c3ccncc3)nc2c1,-15.7,
CCOC(=O)Cc1ccc(NC(=O)Nc2c[nH]c(=O)[nH]c2=O)cc1,-3.88,
CC(=O)Nc1ccccc1NC(=O)c1cc(C)cc(C)c1,-2.07,
Cc1cc(-n2nc(C)cc2C)n2nc(C)c(-c3ccccc3)c2n1,-15.7,
CC1=C(C(N)=O)C(c2ccc3c(c2)OCO3)n2nc(-c3cccc(C)c3)nc2N1 (centres undefined),11.9,
COc1cc(CNCCSc2nnnn2C)ccc1OCc1ccc(Cl)cc1Cl,-16,
Nc1nonc1C(=O)NCCc1ccccc1,-21,
